Laboratory results: the supplement of paper PMC11732987, “Enantioselective OTUD7B fragment discovery through chemoproteomics screening and high-throughput optimisation” (Communications Chemistry, 2025)

What was measured:
Assay in all cases: log2 ratio of Biotin-Ahx-Ub-VS probe labelling (fragment/DMSO); higher = less target engagement (more negative = stronger competition), active = hit call of the paper (q ≤ 0.05, log2 ratio ≤ -1)
Details in all cases: compound concentration: 200 uM; treatment time: 3 h
[1] = molecular target: T1, USP42 (UniProt Q9H9J4)
T1 sequence (whole entry): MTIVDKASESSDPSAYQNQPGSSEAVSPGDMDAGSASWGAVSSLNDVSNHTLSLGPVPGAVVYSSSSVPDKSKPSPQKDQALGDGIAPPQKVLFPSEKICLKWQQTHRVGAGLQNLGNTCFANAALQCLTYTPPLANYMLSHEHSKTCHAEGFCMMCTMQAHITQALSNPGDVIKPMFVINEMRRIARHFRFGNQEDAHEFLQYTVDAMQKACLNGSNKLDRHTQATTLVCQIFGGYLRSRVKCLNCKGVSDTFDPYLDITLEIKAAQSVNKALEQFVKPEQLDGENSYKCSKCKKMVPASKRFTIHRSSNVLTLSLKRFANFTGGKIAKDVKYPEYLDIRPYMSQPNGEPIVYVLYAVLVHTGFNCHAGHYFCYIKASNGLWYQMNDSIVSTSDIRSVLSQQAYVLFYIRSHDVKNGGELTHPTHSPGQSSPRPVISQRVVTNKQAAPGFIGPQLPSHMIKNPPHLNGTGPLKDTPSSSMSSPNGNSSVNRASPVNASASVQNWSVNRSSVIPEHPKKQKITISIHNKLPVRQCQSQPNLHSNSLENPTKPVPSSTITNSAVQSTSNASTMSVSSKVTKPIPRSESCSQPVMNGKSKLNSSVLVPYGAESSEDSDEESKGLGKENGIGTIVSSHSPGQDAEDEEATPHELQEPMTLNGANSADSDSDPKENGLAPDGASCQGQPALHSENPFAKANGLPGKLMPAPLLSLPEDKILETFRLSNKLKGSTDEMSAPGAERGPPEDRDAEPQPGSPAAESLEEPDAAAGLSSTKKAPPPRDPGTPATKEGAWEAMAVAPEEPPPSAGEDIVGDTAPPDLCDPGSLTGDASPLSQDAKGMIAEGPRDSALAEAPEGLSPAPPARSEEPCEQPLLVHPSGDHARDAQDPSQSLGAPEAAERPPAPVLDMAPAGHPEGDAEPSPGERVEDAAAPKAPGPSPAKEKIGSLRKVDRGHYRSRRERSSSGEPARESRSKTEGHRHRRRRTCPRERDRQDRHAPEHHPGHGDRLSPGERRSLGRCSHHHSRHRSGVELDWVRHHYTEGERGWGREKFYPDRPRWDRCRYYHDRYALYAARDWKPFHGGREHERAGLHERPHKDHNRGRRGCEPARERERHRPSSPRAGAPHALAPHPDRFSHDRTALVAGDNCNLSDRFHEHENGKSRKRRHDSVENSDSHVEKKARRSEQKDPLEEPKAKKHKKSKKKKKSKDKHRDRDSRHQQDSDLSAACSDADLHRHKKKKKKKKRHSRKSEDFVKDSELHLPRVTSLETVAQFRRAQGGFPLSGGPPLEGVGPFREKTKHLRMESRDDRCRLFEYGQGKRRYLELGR
Method in brief: (§1)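 Labelling with Biotin-Ahx-Ub-VS (0.5 µM final, 1 h) followed a 3 h triplicate treatment of HEK293T lysate (495 µg per sample, Tris/CHAPS/IGEPAL buffer with protease inhibitors) with fragment at 200 µM or vehicle. Labelled DUBs were NeutrAvidin-enriched, digested with LysC and trypsin, and run by diaPASEF LC-MS/MS. The values, average log2 fragment/vehicle ratios by unpaired t-test, come from global-median-normalised Spectronaut label-free quantities. Proteins with ≥2 unique peptides were used.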

[2] = molecular target: USP46 (UniProt P62068)
Chain of USP46 (P62068 whole entry): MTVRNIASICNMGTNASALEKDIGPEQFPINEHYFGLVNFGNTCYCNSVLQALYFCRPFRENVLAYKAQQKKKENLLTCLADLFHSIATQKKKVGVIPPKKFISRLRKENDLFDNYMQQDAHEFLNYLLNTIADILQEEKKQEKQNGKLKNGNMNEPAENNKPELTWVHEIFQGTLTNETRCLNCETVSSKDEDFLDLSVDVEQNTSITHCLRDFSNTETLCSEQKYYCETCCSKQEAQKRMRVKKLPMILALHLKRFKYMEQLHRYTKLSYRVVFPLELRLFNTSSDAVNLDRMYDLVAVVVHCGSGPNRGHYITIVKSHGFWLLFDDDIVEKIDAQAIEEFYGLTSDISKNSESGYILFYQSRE
Method in brief: as §1

[3] = molecular target: T2, USP47 (UniProt Q96K76)
T2 sequence (whole entry): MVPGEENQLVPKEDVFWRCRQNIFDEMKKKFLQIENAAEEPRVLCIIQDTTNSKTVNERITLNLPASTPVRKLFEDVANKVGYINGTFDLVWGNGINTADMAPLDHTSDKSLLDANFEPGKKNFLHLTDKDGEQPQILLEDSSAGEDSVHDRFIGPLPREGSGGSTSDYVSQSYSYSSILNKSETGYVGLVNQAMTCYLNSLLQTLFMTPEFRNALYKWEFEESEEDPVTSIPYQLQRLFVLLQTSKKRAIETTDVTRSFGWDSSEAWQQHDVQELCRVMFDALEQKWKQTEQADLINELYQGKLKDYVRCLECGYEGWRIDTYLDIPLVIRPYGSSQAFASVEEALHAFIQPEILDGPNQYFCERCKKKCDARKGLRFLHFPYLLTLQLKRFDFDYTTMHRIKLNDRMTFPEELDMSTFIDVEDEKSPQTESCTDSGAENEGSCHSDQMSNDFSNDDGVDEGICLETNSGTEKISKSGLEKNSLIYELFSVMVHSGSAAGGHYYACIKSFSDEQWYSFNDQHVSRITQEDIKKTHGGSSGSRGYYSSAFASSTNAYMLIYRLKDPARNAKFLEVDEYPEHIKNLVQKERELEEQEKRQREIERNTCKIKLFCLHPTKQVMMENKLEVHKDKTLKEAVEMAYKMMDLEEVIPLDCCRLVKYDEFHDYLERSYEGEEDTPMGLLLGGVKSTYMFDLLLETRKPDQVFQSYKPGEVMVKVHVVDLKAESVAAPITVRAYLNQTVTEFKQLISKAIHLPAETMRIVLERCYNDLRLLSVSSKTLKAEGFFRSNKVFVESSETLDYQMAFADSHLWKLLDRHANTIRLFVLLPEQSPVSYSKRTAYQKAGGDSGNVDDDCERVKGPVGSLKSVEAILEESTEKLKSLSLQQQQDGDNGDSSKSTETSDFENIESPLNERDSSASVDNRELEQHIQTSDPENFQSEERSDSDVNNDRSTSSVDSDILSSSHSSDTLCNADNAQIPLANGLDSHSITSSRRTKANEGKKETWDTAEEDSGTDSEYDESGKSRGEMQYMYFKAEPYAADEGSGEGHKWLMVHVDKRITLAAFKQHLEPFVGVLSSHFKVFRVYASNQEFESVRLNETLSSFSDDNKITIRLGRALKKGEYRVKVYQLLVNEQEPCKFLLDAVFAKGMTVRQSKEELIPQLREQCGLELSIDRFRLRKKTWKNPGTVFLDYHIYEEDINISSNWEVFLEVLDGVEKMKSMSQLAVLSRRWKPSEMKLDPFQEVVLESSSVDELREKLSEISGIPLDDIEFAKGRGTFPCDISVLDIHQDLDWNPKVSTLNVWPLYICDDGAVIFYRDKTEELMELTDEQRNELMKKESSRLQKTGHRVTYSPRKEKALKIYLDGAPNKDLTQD
Method in brief: as §1

[4] = molecular target: T3, USP48 (UniProt Q86UV5)
T3 sequence (whole entry): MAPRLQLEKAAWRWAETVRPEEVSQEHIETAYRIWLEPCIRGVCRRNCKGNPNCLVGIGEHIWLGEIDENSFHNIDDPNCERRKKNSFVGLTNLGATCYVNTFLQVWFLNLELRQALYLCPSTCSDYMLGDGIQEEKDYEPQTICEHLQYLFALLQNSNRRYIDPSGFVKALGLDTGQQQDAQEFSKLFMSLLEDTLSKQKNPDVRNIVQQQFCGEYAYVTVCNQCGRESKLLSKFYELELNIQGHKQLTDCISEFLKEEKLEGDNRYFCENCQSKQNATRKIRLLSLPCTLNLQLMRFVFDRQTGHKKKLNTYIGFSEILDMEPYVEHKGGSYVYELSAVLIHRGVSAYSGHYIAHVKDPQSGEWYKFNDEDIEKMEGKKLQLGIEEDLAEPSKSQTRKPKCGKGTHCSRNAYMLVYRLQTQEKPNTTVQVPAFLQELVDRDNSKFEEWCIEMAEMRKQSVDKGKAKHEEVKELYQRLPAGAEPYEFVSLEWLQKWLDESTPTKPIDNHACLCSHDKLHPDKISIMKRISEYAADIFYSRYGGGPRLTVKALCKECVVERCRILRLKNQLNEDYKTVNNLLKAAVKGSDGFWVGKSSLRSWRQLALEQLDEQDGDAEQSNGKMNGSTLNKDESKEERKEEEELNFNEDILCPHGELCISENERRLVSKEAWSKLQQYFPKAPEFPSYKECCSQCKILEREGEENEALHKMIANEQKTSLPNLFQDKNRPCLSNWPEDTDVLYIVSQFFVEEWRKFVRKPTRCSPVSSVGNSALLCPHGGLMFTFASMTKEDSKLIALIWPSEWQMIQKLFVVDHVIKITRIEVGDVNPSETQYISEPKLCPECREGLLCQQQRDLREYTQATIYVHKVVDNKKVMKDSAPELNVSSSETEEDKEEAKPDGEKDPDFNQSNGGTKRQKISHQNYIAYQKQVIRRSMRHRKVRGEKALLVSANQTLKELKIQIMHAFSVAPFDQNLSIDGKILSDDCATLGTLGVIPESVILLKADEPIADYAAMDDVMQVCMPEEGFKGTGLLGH
Method in brief: as §1

[5] = molecular target: T4, USP5 (UniProt P45974)
T4 sequence (whole entry): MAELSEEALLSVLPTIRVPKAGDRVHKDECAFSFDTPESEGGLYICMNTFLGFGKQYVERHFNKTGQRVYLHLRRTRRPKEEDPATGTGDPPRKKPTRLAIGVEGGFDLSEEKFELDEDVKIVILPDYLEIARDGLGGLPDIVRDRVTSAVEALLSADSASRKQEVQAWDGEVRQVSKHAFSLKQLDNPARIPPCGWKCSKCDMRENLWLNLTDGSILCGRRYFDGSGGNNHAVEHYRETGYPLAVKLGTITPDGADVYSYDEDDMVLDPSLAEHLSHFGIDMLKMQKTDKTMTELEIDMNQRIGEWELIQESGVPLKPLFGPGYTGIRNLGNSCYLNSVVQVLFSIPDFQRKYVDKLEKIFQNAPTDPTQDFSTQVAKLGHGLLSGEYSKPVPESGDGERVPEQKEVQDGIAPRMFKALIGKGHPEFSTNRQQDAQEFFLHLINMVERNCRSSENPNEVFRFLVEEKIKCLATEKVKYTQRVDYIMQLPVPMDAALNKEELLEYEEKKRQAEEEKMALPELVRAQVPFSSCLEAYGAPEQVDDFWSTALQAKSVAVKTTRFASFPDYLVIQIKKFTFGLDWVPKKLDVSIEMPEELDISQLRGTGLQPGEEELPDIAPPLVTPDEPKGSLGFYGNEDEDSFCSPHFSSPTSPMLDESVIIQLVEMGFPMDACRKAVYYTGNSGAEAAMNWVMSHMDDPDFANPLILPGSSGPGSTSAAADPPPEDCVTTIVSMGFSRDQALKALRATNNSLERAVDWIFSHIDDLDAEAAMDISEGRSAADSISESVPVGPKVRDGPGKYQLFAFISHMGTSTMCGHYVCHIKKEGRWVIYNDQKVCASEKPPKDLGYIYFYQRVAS
Method in brief: as §1

[6] = molecular target: USP54 (UniProt Q70EL1)
Chain of USP54 (Q70EL1 whole entry): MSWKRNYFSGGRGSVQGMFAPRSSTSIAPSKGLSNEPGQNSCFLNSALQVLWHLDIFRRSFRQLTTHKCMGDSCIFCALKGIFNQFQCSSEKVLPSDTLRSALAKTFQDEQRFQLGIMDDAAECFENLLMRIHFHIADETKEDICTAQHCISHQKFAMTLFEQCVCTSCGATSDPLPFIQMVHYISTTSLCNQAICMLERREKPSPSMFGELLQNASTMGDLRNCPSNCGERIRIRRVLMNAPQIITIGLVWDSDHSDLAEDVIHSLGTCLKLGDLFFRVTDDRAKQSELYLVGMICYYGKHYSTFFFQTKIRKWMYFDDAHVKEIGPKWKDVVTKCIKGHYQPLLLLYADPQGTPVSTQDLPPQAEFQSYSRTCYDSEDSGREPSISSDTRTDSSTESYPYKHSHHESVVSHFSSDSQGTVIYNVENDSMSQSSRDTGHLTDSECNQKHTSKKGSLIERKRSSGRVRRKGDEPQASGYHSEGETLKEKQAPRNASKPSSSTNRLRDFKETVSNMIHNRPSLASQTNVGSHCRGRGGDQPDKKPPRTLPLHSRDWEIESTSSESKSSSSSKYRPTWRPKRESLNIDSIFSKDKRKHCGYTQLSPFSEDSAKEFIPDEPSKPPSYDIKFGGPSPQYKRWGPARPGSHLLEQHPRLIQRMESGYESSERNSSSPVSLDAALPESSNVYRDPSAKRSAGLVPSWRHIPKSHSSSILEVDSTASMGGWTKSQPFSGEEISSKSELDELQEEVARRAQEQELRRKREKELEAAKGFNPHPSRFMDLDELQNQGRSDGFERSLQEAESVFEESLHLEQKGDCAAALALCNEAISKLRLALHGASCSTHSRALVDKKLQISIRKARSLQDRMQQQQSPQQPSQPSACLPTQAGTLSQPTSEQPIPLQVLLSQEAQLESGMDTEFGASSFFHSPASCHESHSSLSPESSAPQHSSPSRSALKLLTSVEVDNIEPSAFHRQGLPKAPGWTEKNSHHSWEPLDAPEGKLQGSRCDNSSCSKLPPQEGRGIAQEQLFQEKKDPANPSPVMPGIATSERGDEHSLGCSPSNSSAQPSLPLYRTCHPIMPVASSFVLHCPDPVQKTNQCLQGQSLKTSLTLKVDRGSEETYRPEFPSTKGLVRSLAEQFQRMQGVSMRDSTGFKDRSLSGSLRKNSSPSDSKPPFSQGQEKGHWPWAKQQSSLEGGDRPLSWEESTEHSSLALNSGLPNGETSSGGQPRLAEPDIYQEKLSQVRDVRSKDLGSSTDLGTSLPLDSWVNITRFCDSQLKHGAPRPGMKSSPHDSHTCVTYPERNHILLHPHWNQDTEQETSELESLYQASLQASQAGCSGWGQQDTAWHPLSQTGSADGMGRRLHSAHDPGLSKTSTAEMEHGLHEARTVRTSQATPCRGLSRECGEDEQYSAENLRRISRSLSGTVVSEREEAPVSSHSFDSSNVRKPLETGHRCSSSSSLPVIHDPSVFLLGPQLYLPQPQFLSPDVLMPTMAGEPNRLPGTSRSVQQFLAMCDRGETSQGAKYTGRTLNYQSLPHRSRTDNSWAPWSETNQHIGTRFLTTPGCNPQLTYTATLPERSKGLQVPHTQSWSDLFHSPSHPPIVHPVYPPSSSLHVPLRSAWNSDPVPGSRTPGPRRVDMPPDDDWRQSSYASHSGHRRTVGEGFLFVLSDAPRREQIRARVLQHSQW
Method in brief: as §1

[7] = molecular target: USP7 (UniProt Q93009)
Method in brief: as §1

[8] = molecular target: T5, USP8 (UniProt P40818)
T5 sequence (whole entry): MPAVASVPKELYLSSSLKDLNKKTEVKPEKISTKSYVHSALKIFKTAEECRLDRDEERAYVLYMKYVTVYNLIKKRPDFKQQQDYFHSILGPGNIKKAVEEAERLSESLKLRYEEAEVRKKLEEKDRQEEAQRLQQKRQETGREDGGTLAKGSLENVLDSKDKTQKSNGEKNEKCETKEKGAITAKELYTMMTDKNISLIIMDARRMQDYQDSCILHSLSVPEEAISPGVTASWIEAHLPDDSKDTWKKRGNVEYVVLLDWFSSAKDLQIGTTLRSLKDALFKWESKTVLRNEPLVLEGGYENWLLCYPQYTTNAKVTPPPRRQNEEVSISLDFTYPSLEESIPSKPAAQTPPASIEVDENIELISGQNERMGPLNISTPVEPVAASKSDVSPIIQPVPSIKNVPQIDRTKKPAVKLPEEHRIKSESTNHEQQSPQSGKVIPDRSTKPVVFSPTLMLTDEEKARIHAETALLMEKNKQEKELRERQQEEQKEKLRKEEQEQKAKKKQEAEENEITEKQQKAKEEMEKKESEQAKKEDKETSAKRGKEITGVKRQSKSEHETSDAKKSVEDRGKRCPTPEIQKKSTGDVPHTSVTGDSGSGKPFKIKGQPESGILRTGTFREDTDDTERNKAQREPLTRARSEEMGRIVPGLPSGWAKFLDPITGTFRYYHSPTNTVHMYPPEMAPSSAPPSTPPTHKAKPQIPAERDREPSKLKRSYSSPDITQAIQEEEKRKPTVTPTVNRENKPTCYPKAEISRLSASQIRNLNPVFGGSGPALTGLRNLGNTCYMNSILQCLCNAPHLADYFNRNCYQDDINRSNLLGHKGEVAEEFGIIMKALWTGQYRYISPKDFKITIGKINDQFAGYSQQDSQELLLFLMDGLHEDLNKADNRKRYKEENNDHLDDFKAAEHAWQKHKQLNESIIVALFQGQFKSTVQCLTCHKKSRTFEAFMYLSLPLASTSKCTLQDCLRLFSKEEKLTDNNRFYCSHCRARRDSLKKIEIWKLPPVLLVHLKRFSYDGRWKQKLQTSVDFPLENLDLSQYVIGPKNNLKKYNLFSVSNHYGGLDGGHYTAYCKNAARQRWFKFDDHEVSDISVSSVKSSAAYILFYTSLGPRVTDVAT
Method in brief: as §1

[9] = molecular target: USP9X (UniProt Q93008)
Chain of USP9X (Q93008 whole entry): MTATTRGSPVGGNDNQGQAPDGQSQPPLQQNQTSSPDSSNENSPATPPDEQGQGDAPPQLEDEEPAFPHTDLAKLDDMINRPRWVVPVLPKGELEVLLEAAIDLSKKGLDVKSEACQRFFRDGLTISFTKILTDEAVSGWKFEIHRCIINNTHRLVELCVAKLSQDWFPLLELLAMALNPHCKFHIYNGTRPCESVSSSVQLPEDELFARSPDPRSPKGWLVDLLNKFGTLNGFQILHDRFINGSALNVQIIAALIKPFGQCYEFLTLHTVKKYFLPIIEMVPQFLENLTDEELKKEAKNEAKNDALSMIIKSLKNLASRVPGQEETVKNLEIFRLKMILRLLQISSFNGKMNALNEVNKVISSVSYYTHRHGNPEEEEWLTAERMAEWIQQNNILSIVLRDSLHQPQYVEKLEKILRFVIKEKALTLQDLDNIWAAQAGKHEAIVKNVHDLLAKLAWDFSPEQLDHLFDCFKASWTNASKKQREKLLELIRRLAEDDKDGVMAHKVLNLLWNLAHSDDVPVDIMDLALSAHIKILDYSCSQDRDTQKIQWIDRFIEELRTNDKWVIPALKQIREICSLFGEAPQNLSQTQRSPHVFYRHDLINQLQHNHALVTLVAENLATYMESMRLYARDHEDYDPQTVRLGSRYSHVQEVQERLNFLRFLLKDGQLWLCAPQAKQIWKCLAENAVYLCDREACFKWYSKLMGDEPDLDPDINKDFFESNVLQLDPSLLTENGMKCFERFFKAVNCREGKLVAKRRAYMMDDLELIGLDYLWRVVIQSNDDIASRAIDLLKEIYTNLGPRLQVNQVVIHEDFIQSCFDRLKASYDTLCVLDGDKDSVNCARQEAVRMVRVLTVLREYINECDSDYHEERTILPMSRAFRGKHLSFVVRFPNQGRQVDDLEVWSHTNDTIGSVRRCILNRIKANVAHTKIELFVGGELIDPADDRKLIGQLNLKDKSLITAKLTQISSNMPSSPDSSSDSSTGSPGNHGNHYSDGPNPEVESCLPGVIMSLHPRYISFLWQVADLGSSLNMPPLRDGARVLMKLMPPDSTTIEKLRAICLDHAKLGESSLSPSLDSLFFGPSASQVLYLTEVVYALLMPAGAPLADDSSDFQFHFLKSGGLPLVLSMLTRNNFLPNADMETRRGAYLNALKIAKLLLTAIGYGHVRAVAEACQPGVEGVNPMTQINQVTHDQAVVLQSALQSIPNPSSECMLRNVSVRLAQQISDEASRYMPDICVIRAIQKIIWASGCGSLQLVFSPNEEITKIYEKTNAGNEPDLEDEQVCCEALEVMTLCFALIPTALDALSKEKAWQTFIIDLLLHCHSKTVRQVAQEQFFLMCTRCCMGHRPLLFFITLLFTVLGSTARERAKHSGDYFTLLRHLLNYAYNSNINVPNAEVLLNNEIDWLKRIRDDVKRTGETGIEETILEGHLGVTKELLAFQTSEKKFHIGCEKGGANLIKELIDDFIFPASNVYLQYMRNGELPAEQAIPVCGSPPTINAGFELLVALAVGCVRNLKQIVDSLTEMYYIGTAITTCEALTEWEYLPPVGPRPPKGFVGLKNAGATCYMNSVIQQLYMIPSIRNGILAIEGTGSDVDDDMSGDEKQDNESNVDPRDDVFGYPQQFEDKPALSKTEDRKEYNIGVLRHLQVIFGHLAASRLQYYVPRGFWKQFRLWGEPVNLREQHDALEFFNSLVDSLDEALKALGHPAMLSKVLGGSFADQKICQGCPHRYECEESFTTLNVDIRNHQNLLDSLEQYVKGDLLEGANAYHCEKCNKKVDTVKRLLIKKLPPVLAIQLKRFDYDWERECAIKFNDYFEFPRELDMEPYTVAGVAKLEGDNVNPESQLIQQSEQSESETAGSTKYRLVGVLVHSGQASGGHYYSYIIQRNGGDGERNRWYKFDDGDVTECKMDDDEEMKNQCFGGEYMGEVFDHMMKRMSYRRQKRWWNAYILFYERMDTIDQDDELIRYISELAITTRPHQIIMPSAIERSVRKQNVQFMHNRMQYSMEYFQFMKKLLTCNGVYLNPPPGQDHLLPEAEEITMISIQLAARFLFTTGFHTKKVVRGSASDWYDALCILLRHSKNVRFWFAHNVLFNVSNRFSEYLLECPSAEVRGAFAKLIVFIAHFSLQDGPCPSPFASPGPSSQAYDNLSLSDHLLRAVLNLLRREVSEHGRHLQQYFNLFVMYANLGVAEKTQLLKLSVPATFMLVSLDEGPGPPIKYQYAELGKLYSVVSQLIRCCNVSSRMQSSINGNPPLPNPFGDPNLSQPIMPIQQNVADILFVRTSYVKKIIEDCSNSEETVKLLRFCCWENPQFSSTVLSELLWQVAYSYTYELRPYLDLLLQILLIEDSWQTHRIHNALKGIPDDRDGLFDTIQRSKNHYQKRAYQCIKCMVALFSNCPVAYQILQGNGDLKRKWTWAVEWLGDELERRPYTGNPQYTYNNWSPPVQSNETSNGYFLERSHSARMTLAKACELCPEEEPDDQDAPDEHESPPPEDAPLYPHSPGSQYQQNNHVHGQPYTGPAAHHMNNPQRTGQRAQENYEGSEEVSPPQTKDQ
Method in brief: as §1

[10] = molecular target: UniProt O00487
Chain of UniProt O00487 (O00487 whole entry): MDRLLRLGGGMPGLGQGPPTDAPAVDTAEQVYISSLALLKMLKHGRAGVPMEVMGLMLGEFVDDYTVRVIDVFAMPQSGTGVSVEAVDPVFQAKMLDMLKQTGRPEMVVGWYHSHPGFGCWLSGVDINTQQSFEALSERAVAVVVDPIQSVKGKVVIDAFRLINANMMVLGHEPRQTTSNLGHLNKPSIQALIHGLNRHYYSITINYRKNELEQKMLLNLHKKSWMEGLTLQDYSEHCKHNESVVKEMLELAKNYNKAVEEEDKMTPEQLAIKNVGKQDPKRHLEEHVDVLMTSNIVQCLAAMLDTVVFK
Method in brief: as §1

Measured: log2 ratio of Biotin-Ahx-Ub-VS probe labelling

N#Cc1ccc(Cl)cc1NC(=O)CCl
inactive: [1] -0.385 | [2] 0.0423 | [3] -0.413 | [4] -0.305 | [5] -0.153 | [6] -0.514 | [7] -0.47 | [8] -0.0467 | [9] -0.0196 | [10] 0.0781
